Bioassay records (PubChem)
An excerpt weighted towards active compounds, which were near 12% of everything screened.
Cycloheximide cs – counter-screen hit for Shiga toxin inhibitors, cycloheximide | AID 2314 | cell reporter, cycloheximide protein synthesis inhibition counterscreen | actives 12% (n = 300,000) | max response, %; in the data active = max response mostly above about 13%, no sharp cut-off; inactive = mostly below about 14%; also: read at 38.3 µM for the half of the compounds with a filed dose
NS1 inh – influenza NS1 inhibition; Potency, µM (doses to about 46.1 µM); actives 0.4% (n = 270,000); AID 2326; also: actives are rising curves; nearly all actives have a fitted effect of over 50% in size
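Compounds were scored for reversing the slow growth caused by influenza A NS1 in S. cerevisiae, measured by optical density at 600 nm. Assay medium contained 2% galactose at pH 6.0; NS1-free yeast of the same strain were the positive control.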
SARS PLP yeast – inhibitors of SARS-CoV papain-like protease in yeast. S. cerevisiae expressing SARS-CoV PLpro, growth rescue. actives 0.19% (n = 330,000). Potency, µM (highest dose often 32.9 µM), most hits filed as activators. AID 485353; also: nearly all actives have a fitted effect of over 55% in size
Shiga toxin inh – Shiga toxin inhibition; actives 9.2% (n = 290,000); inhibition, % at 38.7 µM; Vero cells, Shiga toxin protein synthesis inhibition reporter; in the data active = inhibition mostly above about 28%, no sharp cut-off; inactive = mostly below about 43%
Numbers stand for hits; n = inactive; u = inconclusive; x = not tested or not shown; + = active, no number. Unless noted, calls follow the shape of the full dose curve.

SMILES	Cycloheximide cs	NS1 inh	SARS PLP yeast	Shiga toxin inh
Cc1ccc(-n2cc3c(=O)n(C)c(=O)n(C)c3c2)cc1C	21	n	n	n
COc1ccc2cc3cc(C(=O)NCCN4CCc5ccccc5C4)sc3nc2c1	21.4	n	n	46.6
CCCc1c(O)nc(SCCN(CC)CC)n(C(=O)c2ccccc2)c1=O	n	n	n	n
COc1cc2ccccc2cc1C(=O)Nc1ccccc1N1CCCC1	x	x	n	x
O=C(NNc1c2ccccc2nc2ccccc12)c1ccc(Cl)cc1	n	n	n	n
COc1ccccc1NC(=O)COc1ccc(/C=N/NC(=O)c2cccnc2)cc1	n	n	n	n
Cn1cccc1C(=O)C(=O)Nc1ccccc1	42.6	n	n	90.9
Nc1ccc(-c2nc3ccc([N+](=O)[O-])cc3[nH]2)cc1	63.4	n	n	n
COc1ccc(CNC(=O)c2cc3ccccc3oc2=O)cc1	n	n	n	n
Cc1ccc(/C=N/NC(=O)CNC(=O)c2ccc(S(=O)(=O)N(C)C)cc2)o1	n	x	n	n
CC(=O)c1ccc(Oc2ccc(C(C)=O)cc2)cc1	17	n	n	n
Nc1ccc(NC(=O)c2ccc(C(=O)Nc3ccc(N)cc3)cc2)cc1	n	n	n	n
CC1CCCC(C)N1C(=O)COC(=O)C1CCN(S(=O)(=O)c2ccc3c(c2)OCCO3)CC1 (stereo not given)	x	x	n	x
Cc1cc(/C([O-])=C(/C(=S)Nc2ccccc2)[n+]2ccccc2)c(C)n1-c1ccccc1	29.5	n	n	n
O=C(O)CCc1nc2ccccc2c(=O)[nH]1	n	n	n	n
CCc1cccc(NC(=O)CNC(=O)N2CC(=O)Nc3ccccc32)c1	26.0	n	n	n
Cc1ccc(OCc2nc(-c3ccccn3)n[nH]2)cc1	32	n	n	n
Nc1cc(N)nc(SCCOc2ccccc2F)n1	70	n	n	121
C[C@@]12CC[C@@H]3[C@@H](CC[C@H]4C[C@@H](O)CC[C@]43C)[C@H]1CC[C@@H]2c1cc(C(F)(F)F)n[nH]1	x	n	x	x
COc1cc(NC(=O)C/C(C)=N/NC(=O)c2cccs2)c(OC)cc1Cl	25.3	n	n	67.5
O=C(Nc1ccncc1)Nc1ccccc1Cl	24	n	n	49
NC(=O)Cc1ccc(Nc2nnc(-c3ccccc3)c3ccccc23)cc1	10.3	n	n	n
O=C(NCCCc1ccccc1)c1cncc(Br)c1	20	n	n	n
CSc1ccc(/C=N/N2CCN(c3ccccc3)CC2)cc1	n	x	n	n
CC(C)(C)c1ccc(O)c(N=Cc2c(O)ccc3ccccc23)c1	n	n	n	n
SMILES	Cycloheximide cs	NS1 inh	SARS PLP yeast	Shiga toxin inh
Cc1ccc2c(c1)sc1nc(=O)ccn12	n	n	n	n
O=C(N/N=C/c1cn(-c2cccs2)nc1-c1ccccc1)c1ccccc1Cl	21.5	u	n	102.4
COc1ccc(C(=O)Nc2nnc(SCC(=O)NC3CC3)s2)cc1	39	n	n	51
N#C/C(=C\c1ccc(N2CCOCC2)c([N+](=O)[O-])c1)c1nc2ccccc2[nH]1	12.5	n	n	n
CC(CNC(=O)c1cccs1)c1ccc([N+](=O)[O-])cc1 (stereo not given)	n	n	n	n
Nc1ccccc1NC(=O)CCn1c(=S)[nH]c2ccccc2c1=O	n	n	n	n
O=C1c2ccccc2C(=O)C1c1ccc(Br)cc1	19	n	n	88
COc1ccc(/C=N/Nc2nncc3ccccc23)cc1	25	n	n	n
CCOC(=O)c1ccccc1NC(=O)c1cccc(F)c1	n	n	n	n
Cc1cc(C)nc(Nc2ccc(N3CCCC3)cc2)n1	30.3	n	n	90.3
CCCN(CC(=O)Nc1ccc(Cl)cc1Cl)Cc1cc(=O)n2ccsc2n1	n	x	n	n
O=C(Nc1ccc(-c2nc3ccccc3s2)cc1)C1=COCCO1	40	n	n	56
COc1cccc(CNCC(=O)NC(=O)NC2CCCC2)c1	x	x	n	x
COc1cc(OC)cc(-c2oc3cccnc3c2C#CCCO)c1	n	n	n	n
Cc1cc(C(=O)Nc2c(F)c(F)c(F)c(F)c2F)n(-c2ccccc2)n1	n	x	n	n
CCOc1ccc(C(=O)Nc2nnc(SCC(=O)NCC3CCCO3)s2)cc1OCC (stereo not given)	n	n	n	n
COc1ccccc1N(Cc1ccccc1)S(=O)(=O)c1cccc(C(=O)Nc2ccccn2)c1	25	n	n	50
Nc1nc(SCc2ccc(F)cc2)ns1	40	x	n	69
CN(Cc1nnc(-c2ccc(F)cc2)o1)c1ccccc1	32	n	n	71
COCCCNC(=O)c1sc2ncnc(N3CCc4ccccc4C3)c2c1C	12	n	n	n
Cc1[nH]n(C(N)=S)c(=O)c1N=Nc1ccc(S(=O)(=O)N2CCCC2)cc1	19.4	n	n	n
O=C(O)c1cc(N/N=C/c2c[nH]c3ccccc23)ccc1Cl	58	n	n	+
COc1ccc(Cl)cc1S(=O)(=O)N1CCCC(C(=O)NCc2ccccn2)C1 (stereo not given)	x	x	n	x
c1ccc(Sc2ncnc3c2oc2ccccc23)nc1	64	n	n	115
O=C1CC(c2ccc(F)cc2)Cc2nc(NCC3CCCO3)ncc21 (stereo not given)	n	n	n	n
SMILES	Cycloheximide cs	NS1 inh	SARS PLP yeast	Shiga toxin inh
COc1ccc(Cn2c(O)c(/C=N/NC(=O)c3cccnc3)c3ccccc3c2=O)cc1	n	x	u	n
Cc1cccc(Nc2nc(N)nc(CSc3nccn3C)n2)c1	n	n	n	51
CCCOc1cccc(C2C(C(=O)c3cccs3)=C(O)C(=O)N2CCN2CCOCC2)c1 (stereo not given)	n	n	n	n
Cn1c(Cl)c(C(=O)Nc2ccccc2)c2ccccc21	23	n	n	41
CCn1c(SCc2nnc(-c3ccccc3)o2)nc2c1c(=O)n(C)c(=O)n2C	n	n	n	n
CC(C)CN1CCC(=O)N(C(CSc2ccc(Br)cc2)Cc2ccccc2)CC1 (stereo not given)	n	x	x	n
O=C(CN1CCN(C(=O)c2cccs2)CC1)NC1CCCCC1	n	n	n	n
COc1ccc(C(=O)/C=C/Nc2cc(C)on2)c(OC)c1	25.3	n	n	n
O=C(O)c1ccc(N/N=C/c2ccc(-c3ccccc3)cc2)cc1	27	x	n	n
O=C(c1ccccc1)c1c[nH]c2cc3c(cc2c1=O)OCCO3	17	n	n	45
O=c1cc(-c2ccccc2Cl)oc2cc(O)cc(O)c12	46	n	n	94
Cc1nc(-c2ccc(Cl)cc2)sc1C(=O)O	n	x	n	91
O=C(Nc1cccc(Cl)c1)Nc1cnccn1	n	n	n	n
CC(=O)N/N=C\c1cccc(OC/C=C/c2ccccc2)c1	59	n	n	159
O=C(NCCc1ccc(F)cc1)Nc1ccccc1	30	n	n	31
CCN(CC)C(=O)c1cc2c(=O)n3ccccc3nc2s1	n	n	n	n
Cc1sc2nc3ccc(NCc4ccco4)nn3c(=O)c2c1C	n	n	n	n
